Compounds with a hit are over-represented: about 0.98% of the library has one in this group of screens.
LANA-H2A inh: blocks KSHV LANA binding to histone H2A/H2B; cell-free LANA-H2A/H2B peptide, fluorescence polarization; inhibition, % (test concentration not listed); actives 0.6% (n = 320,000); AID 2629; in the data active = inhibition mostly above about 10%, no sharp cut-off; inactive = mostly below about 6.7%
RTF Ca sens act: cardiac RTF calcium sensitization | P19429+P45379 | IANBD-labeled TnC RTF fluorescence at EC20 calcium; 0% EC20 calcium, 100% full calcium | activation, % at 7.2 µM | actives 0.24% (n = 340,000) | AID 493008;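 active = activation above the mean over all tested compounds plus 3 SD, cut at about 30% in these data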;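 note: rise in fluorescence read as greater calcium sensitivity of cardiac thin filaments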
Keap1-Nrf2 PPI: disrupts human Keap1 binding to Nrf2 peptide; actives 0.15% (n = 340,000); AID 504523; inhibition, % at 9.4 µM; Keap1 Kelch-Nrf2 peptide fluorescence polarization, 1536-well; Q14145; in the data active = inhibition above about 12%;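 note: human Keap1 Kelch domain with fluorescein labeled Nrf2 9mer peptide probe; 0% = neutral control wells and 100% = peptide positive control; higher means more block of Keap1 binding to Nrf2 peptide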
Target sequence (Q14145 whole entry, looked up, the tested form may be a part): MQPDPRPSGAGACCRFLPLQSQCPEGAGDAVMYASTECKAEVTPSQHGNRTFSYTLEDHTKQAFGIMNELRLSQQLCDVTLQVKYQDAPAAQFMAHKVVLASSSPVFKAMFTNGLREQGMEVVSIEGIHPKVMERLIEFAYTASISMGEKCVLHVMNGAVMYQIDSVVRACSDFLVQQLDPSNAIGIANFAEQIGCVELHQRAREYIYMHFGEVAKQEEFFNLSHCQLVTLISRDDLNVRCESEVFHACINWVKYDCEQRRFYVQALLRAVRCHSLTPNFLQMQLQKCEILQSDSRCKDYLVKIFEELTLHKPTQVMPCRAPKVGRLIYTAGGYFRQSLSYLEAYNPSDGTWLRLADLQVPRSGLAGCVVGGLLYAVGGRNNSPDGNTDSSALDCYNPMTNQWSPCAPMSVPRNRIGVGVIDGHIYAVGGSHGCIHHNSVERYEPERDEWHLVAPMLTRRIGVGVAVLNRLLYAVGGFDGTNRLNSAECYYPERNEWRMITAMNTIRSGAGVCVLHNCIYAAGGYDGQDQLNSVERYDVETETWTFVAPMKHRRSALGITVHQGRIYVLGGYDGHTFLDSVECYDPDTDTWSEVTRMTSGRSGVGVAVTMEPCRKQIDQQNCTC
C-LANA FP: blocks KSHV LANA C-terminal domain binding to DNA | actives 0.078% (n = 340,000) | MBP-C-LANA/FAM-LBS DNA binding, fluorescence polarization | inhibition, % at 9 µM;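 active = highest replicate inhibition at or above 60% at 9 µM, even if other replicates fall short; inactive = all replicates below 60% inhibition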;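 note: 0% = neutral control wells and 100% = 4 µM acridine orange control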
RTF Ca sens inh: cardiac RTF calcium desensitization. P19429+P45379. actives 0.12% (n = 340,000). AID 493244. inhibition, % at 7.15 µM. IANBD-labeled cardiac RTF, Ca2+ fluorescence;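 active = inhibition above the mean inhibition of all tested compounds plus 3 SD, cut at about 17% in these data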;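 note: assay run at fixed EC70 calcium of 1.6 mM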
RTF Ca inh conf: cardiac RTF calcium sensitivity inhibition, confirmation | reconstituted cardiac thin filaments, calcium sensitivity fluorescence | actives 8% (n = 360) | shares compounds with RTF Ca sens inh | inhibition, % at 7.15 µM; in the data active = inhibition above about 18%
* hit, by the source's call; x = not tested or not shown.

SMILES	LANA-H2A inh	RTF Ca sens act	Keap1-Nrf2 PPI	C-LANA FP	RTF Ca sens inh	RTF Ca inh conf
COc1ccc2c(c1OC)C(=O)N(c1ccc(C)c(C)c1)C2=O	-3	6	-1	-1	-7	x
CC1(C)CC(=O)C2=C(C1)Nc1ccccc1NC2c1cccs1 (configuration not stated)	2	-4	-4	0	19*	-1
CC(=O)Nc1cc(C(=O)N2CCc3ccccc3C2)ccc1Sc1ccc(C)cc1	-2	-2	0	0	17*	-4
COc1ccc(C2=NOC(C(=O)NCCCn3ccnc3)C2)cc1 (configuration not stated)	-2	1	2	0	18*	-6
O=C(CN1CCCCCC1)N/N=C/c1cccs1	2	-5	3	0	-9	x
CC(C)N1CCN(Cc2ccc3c(c2)Cc2ccccc2-3)CC1CCO (configuration not stated)	-5	0	2	-1	-11	x
CC(=O)Nc1cc(C)ns1	x	7	-10	0	-6	x
Cc1ccc(NS(=O)(=O)c2ccc(Cl)c(C(=O)O)c2)cc1S(=O)(=O)N1CCOCC1	4	2	-2	-1	19*	-3
COc1cccc(-n2c(SCc3cc(=O)oc4cc(O)c(O)cc34)nc3ccccc3c2=O)c1	6	-20	1	2	17*	-2
Cc1cc(-c2csc(N)n2)c(C)n1CCc1ccccc1	8	9	-1	1	-15	x
c1ccc2c(c1)ccc1ncccc12	1	-5	-4	-1	18*	-4
O=C(O)CSc1cc(C(=O)c2ccccc2O)cn2c(=O)c3c4c(sc3nc12)CCCC4	x	-8	0	2	22*	5
O=C(NC1CCCC1)c1ccc2nc(-c3ccco3)c(-c3ccco3)nc2c1	0	-20	1	3	18*	-7
O=C(CCn1cccc(C(F)(F)F)c1=O)Nc1cccc(C(F)(F)F)c1	3	x	x	x	x	x
CCOc1ncccc1C(=O)Nc1ccc(C)cn1	7	0	1	0	-7	x
O=C(Nc1ccccc1N1CCOCC1)c1ccc(Cl)c(S(=O)(=O)N2CCCC2)c1	-6	1	4	1	-11	x
COc1cc(/C=C2\SC(=S)N(c3cccnc3)C2=O)ccc1O	7	-14	1	-3	19*	0
CN(C)C(CNC(=O)c1cc2ccccc2o1)c1ccco1 (configuration not stated)	1	2	-3	0	-4	x
N#C/C(=C/c1ccc(N2CCCCC2)cc1)c1cccc(F)c1	-9	-3	-5	0	-2	x
O=C(COC(=O)c1ccc([N+](=O)[O-])o1)NCCc1ccccc1	4	4	-4	0	-8	x
O=C(O)c1[nH]c2ccccc2c1C(c1cc(Cl)cc([N+](=O)[O-])c1O)c1c(C(=O)O)[nH]c2ccccc12	4	-23	-1	10	22*	7
O=C1CCCC2=C1C(c1cccs1)Nc1ccccc1N2 (configuration not stated)	-1	-2	3	1	-11	x
COc1ccc(C2c3c(oc4ccccc4c3=O)C(=O)N2CC2CCCO2)cc1 (configuration not stated)	1	6	0	0	-21	x
Cc1occc1-c1nnc(SCC(=O)NC2CC2)n1C(C)C	3	2	0	-2	-5	x
Oc1[nH]c2ccccc2c1N=Nc1c(F)c(F)c(Cl)c(F)c1F	-2	5	-1	1	-6	x
SMILES	LANA-H2A inh	RTF Ca sens act	Keap1-Nrf2 PPI	C-LANA FP	RTF Ca sens inh	RTF Ca inh conf
COC(=O)/C(C#N)=C\c1c(OC)[nH]c2ccccc12	3	0	5	-2	1	x
Cc1cc(C)n(Cc2ccc(C(=O)N/N=C/c3ccc(-c4ccc([N+](=O)[O-])cc4)o3)o2)n1	-1	-25	4	2	29*	6
Cc1c(Cl)cccc1NS(=O)(=O)c1ccc2c(c1)C1C=CCC1C(c1ccc(C(=O)O)cc1)N2 (configuration not stated)	4	-33	-3	111*	31*	-14
N#Cc1nc(COc2ccc(F)cc2)oc1N1CCCCC1	2	-1	3	-1	24*	-2
O=C(C1CCN(S(=O)(=O)c2cccc3cccnc23)CC1)N1CCN(c2ccccc2)CC1	1	1	3	1	3	x
O=C(NCC1CCCN1S(=O)(=O)c1cccs1)C(=O)Nc1ccc(F)cc1F (configuration not stated)	1	-3	-1	0	-11	x
N=C(N)c1ccc(N=Nc2c(O)ccc3c2[nH]c2ccccc23)cc1	x	-24	3	-7	26*	30*
O=C(Nc1nccs1)c1ccc(-c2ccc(F)cc2)o1	3	-3	-2	2	17*	-5
CN(CC(=O)Nc1c(Cl)cccc1Cl)C(=O)c1ccc(NS(=O)(=O)c2ccc3[nH]c(=O)[nH]c3c2)cc1	x	7	2	3	-2	x
Cc1ccccc1NS(=O)(=O)c1ccc2c3c(cccc13)C(=O)N2C	3	-7	3	0	4	x
COc1ccccc1NS(=O)(=O)c1cccc(C(=O)NNC(=O)c2ccc(O)c(Cl)c2)c1	0	-8	x	x	3	x
Cc1ccc(NC(=O)Cn2nnc3ccccc3c2=O)cc1C	-10	-1	5	3	18*	-6
Cc1ccc2c(c1)C(c1ccccc1)CC(=O)O2 (configuration not stated)	-1	5	0	2	1	x
CC(=O)OCCC(NS(=O)(=O)OCC(Cl)(Cl)Cl)c1ccccc1 (configuration not stated)	-6	-4	1	0	-5	x
COC(=O)c1cc2oc(C)cc2n1CC(=O)N(C)c1ccccc1	-6	-2	-2	0	17*	-3
O=C(Nc1ccnn1C1CCN(Cc2cccnc2)CC1)c1ccccc1Cl	-1	-7	-4	-1	18*	-1
Cc1ccc(OCC(=O)NNC(=O)C2CSC3(C)CCC(=O)N23)cc1C (configuration not stated)	x	3	-2	2	1	x
Clc1ccc(/C=C/c2nc3ccccc3[nH]2)cc1	-2	-1	0	1	-5	x
